Assay results taken from PubChem BioAssay.
“And” between values parts separate entries of the source, which are not always exact repeats. Equal values may be shown once. Inconclusive results are not listed. The source made the active and inactive calls.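 The calls were made as follows, unless noted: active = compounds whose cell count with miR-34 switched on is under 0.7 times the count with it off; inactive = the rest.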

Experiments:
[1] = molecular target: ATP-dependent translocase ABCB1 (Homo sapiens) (UniProt P08183); assay: MDR1 (ABCB1) efflux transporter inhibition, cell-based (AID 377; in the data active = fluorescence slope change above about 50%); details: MDR1-expressing cells, fluorescent substrate accumulation slope; stronger effect = higher value; concentration not given here
[2] = hESC survival regulators, cell-based (AID 493140; call rule not given here;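 also: cells exposed to compounds for four days before counting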); details: human embryonic stem cell survival screen; stronger effect = higher value
[3] = liver-stage malaria parasite growth inhibition, primary screen, cell-based, HepG2, luciferase luminescence, HepG2 viability (AID 624349; in the data active = parasite load remaining mostly below about 12%, no sharp cut-off; inactive = mostly above about 10%;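 also: 100% = mean of DMSO negative control wells on the same plate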); details: P. berghei liver stage in HepG2, luciferase luminescence, concentration not given here; parasite load remaining: stronger effect = lower value; viability: measured here: HepG2 viability without parasites
[4] = stimulators of nuclear beta-catenin in C2C12, primary screen, imaging, WNT3A-conditioned medium, mouse C2C12, NPC library (AID 1117326; in the data active = nuclear beta-catenin stimulation mostly above about 4.2%, no sharp cut-off; inactive = mostly below about 10%; also: reference of the scale not given here); details: stronger effect = higher value
[5] = stimulators of insulin release from INS-1E, primary screen, cell-based, 5 mM glucose, NPC library (AID 1117329;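 active = compound raises insulin release from rat beta cells at 5 mM glucose, no numeric limit stated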; also: reference of the scale not given here); details: rat INS-1E insulin secretion, at 10 µM, stronger effect = higher value
[6] = growth inhibition of GSK3B-pretreated HCT116 cells – cell-based, CellTiter-Glo, 0.2 to 20 µM (AID 1117336;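 active = compounds lowering colon cancer cell viability after pretreatment blocking the GSK3B kinase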); details: HCT116 viability after GSK3B inhibitor, at 20 µM, stronger effect = higher value
[7] = inhibition of endothelial tube formation, primary screen, imaging, VEGF stimulated, CD31 staining, tube area, NPC library (AID 1117340;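 active = compound that reduces growth-factor-driven endothelial tube area in a mixed cell culture, no cutoff stated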); details: VEGF-stimulated ADSC/ECFC co-culture, at 10 µM, stronger effect = higher value
[8] = glucagon-like peptide 1 release enhancers, primary assay, NCI-H716 cell line, NPC library (AID 1117341;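 active = compound raises GLP1 secretion from the human gut endocrine cells, with no numeric limit stated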; also: reference of the scale not given here); details: NCI-H716 cells, at 10 µM, stronger effect = higher value
[9] = HCT116 colon cancer cell growth inhibition, primary screen, CellTiter-Glo luminescence, NPC library (AID 1117342;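 active = compounds that lower survival of HCT116 colon cancer cells in the luminescence readout, no numeric limit stated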); details: at 20 µM (top of the series)
[10] = CellTiter-Glo luminescent readout of SW480 viability loss, NPC library primary (AID 1117343;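 active = compounds that lower viability of the colon cancer cells in the luminescence readout, with no numeric limit stated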); details: CellTiter-Glo luminescence; at 20 µM (top of the series) unless noted
[11] = decreased DLD-1 cellular survival, CellTiter-Glo luminescent readout, NPC compound collection, primary HTS (AID 1117346;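 active = compounds that lower survival of DLD-1 colon cancer cells in the luminescence readout, no cutoff given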); details: DLD-1 viability, CellTiter-Glo luminescence; at 20 µM (top of the series)
[12] = sensitizers of A549 cells to miR-34 induction, primary screen, imaging, A549 dox-inducible miR-34, nuclei and caspase counts (AID 1347080); details: A549 miR-34 inducible, Hoechst nuclei count, 48 h
[13] = survival rescue of mitochondrial mutant cells in low glucose, primary screen, MELAS cybrids, Rieske KO mouse fibroblasts, CellTiter-Glo (AID 1508586;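 active = mean z-score across replicates of 1.96 or higher in either the MELAS or the Rieske mutant cell line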;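 also: z relative to plate mean and SD of compound and empty wells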)
[14] = molecular target: NAD(+) hydrolase SARM1 (Homo sapiens) (UniProt Q6SZW1); assay: SARM1 TIR NADase inhibitors, cell lysate, NAD-Glo luminescence (AID 1508614;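 active = compound whose remaining NAD level is above about 45 nM, limit read from the data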;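 also: higher remaining NAD means stronger inhibition of SARM1 NADase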); details: SAM-TIR HEK293T lysate NADase, at 1 µM, stronger effect = higher value
[15] = stronger effect = lower value, cell number ratio, induced over uninduced
[16] = measured here: relative caspase fold change +Dox/-Dox
[17] = measured here: total cells with miR-34 induction, stronger effect = lower value
[18] = measured here: total cells without miR-34 induction
[19] = MELAS cybrid survival, CellTiter-Glo 48 h, stronger effect = higher value
[20] = Rieske KO mouse fibroblast survival, CellTiter-Glo 72 h

Sequence of NAD(+) hydrolase SARM1 (Homo sapiens) (Q6SZW1 whole entry, looked up): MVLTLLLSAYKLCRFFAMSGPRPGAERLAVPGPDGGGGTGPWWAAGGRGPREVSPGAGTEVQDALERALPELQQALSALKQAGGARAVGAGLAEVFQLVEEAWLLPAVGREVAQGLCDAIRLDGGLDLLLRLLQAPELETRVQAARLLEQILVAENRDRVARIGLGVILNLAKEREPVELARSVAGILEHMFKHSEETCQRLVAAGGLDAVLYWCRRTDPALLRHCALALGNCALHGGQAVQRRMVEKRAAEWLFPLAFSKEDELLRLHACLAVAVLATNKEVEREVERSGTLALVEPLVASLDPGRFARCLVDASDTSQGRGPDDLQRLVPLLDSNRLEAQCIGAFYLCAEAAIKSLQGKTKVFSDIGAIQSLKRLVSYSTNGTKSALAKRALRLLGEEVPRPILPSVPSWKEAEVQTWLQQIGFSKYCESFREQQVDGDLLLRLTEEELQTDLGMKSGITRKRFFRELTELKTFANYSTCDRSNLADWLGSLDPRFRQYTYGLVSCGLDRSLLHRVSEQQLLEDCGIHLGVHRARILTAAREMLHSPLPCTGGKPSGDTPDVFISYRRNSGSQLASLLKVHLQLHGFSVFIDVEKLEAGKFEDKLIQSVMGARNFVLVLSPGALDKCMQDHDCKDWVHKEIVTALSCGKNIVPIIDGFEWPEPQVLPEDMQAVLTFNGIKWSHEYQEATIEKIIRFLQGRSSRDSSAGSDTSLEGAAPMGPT
Sequence of ATP-dependent translocase ABCB1 (Homo sapiens) (P08183 whole entry, looked up): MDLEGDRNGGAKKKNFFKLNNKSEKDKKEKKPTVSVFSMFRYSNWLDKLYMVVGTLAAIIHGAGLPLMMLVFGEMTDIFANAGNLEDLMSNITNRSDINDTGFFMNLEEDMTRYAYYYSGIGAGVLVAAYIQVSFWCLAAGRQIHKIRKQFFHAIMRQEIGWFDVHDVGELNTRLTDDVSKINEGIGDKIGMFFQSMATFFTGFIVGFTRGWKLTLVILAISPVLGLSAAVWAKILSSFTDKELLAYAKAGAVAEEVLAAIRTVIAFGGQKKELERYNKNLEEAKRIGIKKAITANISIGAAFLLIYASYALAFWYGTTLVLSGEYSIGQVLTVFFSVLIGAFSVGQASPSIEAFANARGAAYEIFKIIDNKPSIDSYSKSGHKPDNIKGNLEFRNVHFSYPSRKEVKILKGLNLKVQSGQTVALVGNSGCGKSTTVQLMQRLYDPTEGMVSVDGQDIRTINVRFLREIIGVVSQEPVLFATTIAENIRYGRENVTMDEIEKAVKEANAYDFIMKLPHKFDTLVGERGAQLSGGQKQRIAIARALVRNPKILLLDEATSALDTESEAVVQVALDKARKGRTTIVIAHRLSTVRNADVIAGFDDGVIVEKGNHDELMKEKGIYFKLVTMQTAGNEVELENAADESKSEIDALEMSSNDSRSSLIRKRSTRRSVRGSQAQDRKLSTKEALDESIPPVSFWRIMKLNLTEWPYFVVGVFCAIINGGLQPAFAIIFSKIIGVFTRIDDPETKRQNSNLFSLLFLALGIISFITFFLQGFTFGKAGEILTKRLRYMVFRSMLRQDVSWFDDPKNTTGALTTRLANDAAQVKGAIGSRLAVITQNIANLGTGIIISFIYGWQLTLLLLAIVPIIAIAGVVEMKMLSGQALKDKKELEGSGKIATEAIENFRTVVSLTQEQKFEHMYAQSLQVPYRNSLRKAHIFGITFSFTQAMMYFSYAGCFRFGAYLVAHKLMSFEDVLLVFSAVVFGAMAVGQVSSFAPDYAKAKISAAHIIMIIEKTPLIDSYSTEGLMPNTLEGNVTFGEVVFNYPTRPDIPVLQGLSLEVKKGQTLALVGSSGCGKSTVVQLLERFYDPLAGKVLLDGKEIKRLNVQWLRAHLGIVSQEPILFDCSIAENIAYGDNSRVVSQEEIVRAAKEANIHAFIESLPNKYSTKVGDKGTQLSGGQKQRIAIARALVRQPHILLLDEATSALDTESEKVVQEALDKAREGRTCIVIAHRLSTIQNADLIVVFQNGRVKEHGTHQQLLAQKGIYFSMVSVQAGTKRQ

| SMILES | fluorescence slope change [1] | survival [2] | parasite load remaining [3] | viability [3] | nuclear beta-catenin stimulation ([4]; at 10 µM) | nuclear beta-catenin stimulation ([4]; stimulation, at 2 µM) [%] | insulin secretion stimulation [5] | viability decrease [6] | tube area decrease [7] | GLP1 secretion stimulation [8] | inhibition of viability [9] | viability decrease (inhibition) [10] | viability decrease (inhibition) [11] | fold change [12, 15] | fold change [12, 16] | cell count [12, 17] | cell count [12, 18] | z-score [13, 19] | z-score [13, 20] | remaining NAD [14] |
| --- | --- | --- | --- | --- | --- | --- | --- | --- | --- | --- | --- | --- | --- | --- | --- | --- | --- | --- | --- | --- |
| OC(CCCN1CCCCC1)(c1ccccc1)c1ccccc1 | 71.6% (active) | 12.2 (inactive) | 29.2% (inactive) and 89.1% (inactive) | 45.7% and 89.8% | -0.9% (inactive) | -0.2 | 22% (active) | -9.5% (inactive) | 3.9% (inactive) | -3.3% (inactive) | 6.1% (inactive) | 12% (inactive) | -3.8% (inactive) | 0.908 (inactive) and 0.916 (inactive) | 1.32 and 0.648 | 8770 and 8200 | 9660 and 8950 | -0.227 (inactive) and -0.211 (inactive) | -0.167 and -0.027 | – |
| CC(C(=O)O)c1ccc(C(=O)c2ccccc2)s1 (centres undefined) | – | 11.3 (inactive) | 86.4% (inactive) and 106% (inactive) | 112% and 75.4% | 0.5% (inactive) | 0.1 | -2% (inactive) | 4.35% (inactive) | 4% (inactive) | -4.7% (inactive) | 7.4% (inactive) | 37.4% (inactive) | 10.6% (inactive) | 0.849 (inactive) | 1.29 | 9200 | 10800 | -0.736 (inactive) | -0.23 | – |
| FCOC(C(F)(F)F)C(F)(F)F | – | – | – | – | -1.9% (inactive) | -0.4 | 5.1% (inactive) | -4.6% (inactive) | 8.2% (inactive) | -1.9% (inactive) | -0.4% (inactive) | -3.5% (inactive) | 7.5% (inactive) | 0.911 (inactive) | 1.07 | 8640 | 9480 | – | – | 10 nM (inactive) |
| C[N+]1(C)CCC(=C(c2ccccc2)c2ccccc2)CC1 | – | 14.4 (inactive) | 49.5% (inactive) and 80.3% (inactive) | 48.7% and 94.9% | 1.1% (inactive) | -1.3 | 3.5% (inactive) | -7.5% (inactive) | 23.2% (inactive) | 0% (inactive) | 7.97% (inactive) | 40.8% (inactive) | -3.1% (inactive) | 0.907 (inactive) and 1.1 (inactive) | 0.619 and 0.415 | 8340 and 8800 | 9190 and 7990 | -0.294 (inactive) and -0.951 (inactive) | -0.199 and -0.0737 | – |
